Results reported in PubChem BioAssay AID488890 (Southern Research Specialized Biocontainment Screening …, 2010).
Among all 320,000 compounds or so, about 1,300 (0.41%) were called active. Not shown: some 3% with an inconclusive outcome. The rule behind the calls is not given here. The list is a sample of the results. Measured potencies and affinities stand elsewhere.

Assay: growth inhibition of non-replicating M. tuberculosis (AID 488890);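 note: plate controls were DMSO cells for no effect and high antibiotic wells for full effect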
Conditions: Mycobacterium tuberculosis non-replicating, at 25 µM, stronger effect = higher value
Work on `Cc1ccc(OCC(O)CN2CCN(c3ccccn3)CC2)c(C)c1` (stereo not given) yielded an inhibition of 41.5%. `Cc1ccc(NC(=O)C2CCCN2C(=O)Oc2ccccc2)c(C)c1` (stereo not given) gave an inhibition of -3.45%. In the case of `Cc1c(C(=O)NCc2ccccn2)oc2c(Cl)cccc12`, the inhibition is reported as 15.1%. Compound `Clc1cccc(-c2ccc(CNCCCN3CCOCC3)o2)c1` has an inhibition of -19.7%. For `Clc1ccc(-c2ccc(CNCC3CCCO3)o2)cc1` (stereo not given), the inhibition was 72.6%. In the case of `Cc1c(Cl)cccc1NC(=O)NCc1ccccn1`, the inhibition is reported as -10.1%. Compound `O=C(Nc1nccs1)c1ccc(-c2ccc(F)c(Cl)c2)o1` has an inhibition of 29.7%. Compound `COc1ccc(-c2ccc(CNCc3ccccn3)o2)cc1Cl` has an inhibition of 78.7%. With `O=C(NCc1ccccn1)c1cc(-c2ccc(Cl)cc2)oc1C(F)(F)F` the inhibition was 10.7%. For `O=C(NCc1ccccn1)Nc1ccc(F)c(Cl)c1`, the inhibition was -1.66%. Compound `O=C1NCCN/C1=C\C(=O)c1cccc(Br)c1` has an inhibition of -1.75%. For `CC1=C(C(=O)OC(C)C)C(c2coc3ccccc3c2=O)C2=C(CCCC2=O)N1` (stereo not given), the inhibition was 21.4%. `CCOc1ccccc1OCC(=O)OCc1csc(CC(=O)Nc2ccccc2C)n1` showed an inhibition of 37.2%. `COc1ccc(NC(=O)CSc2nc3ccsc3c(=O)n2CCCCCC(=O)O)cc1` gave an inhibition of -12.1%. `O=C(c1ccc2c(c1)OCO2)N1CCC2(CC1)Oc1ccc(F)cc1C(=O)C21CC(c2ccccc2)=NO1` (stereo not given) showed an inhibition of 42.7%. `COc1cc(C(C)=O)ccc1OCC(=O)NCC1(N2CCCCC2)CCCCC1` showed an inhibition of 23.8%. In the case of `O=C(CCc1c[nH]c2ccccc12)N[C@@H](Cc1c[nH]c2ccc(O)cc12)C(=O)O`, the inhibition is reported as -12.9%. Compound `O=S(=O)(NCC(c1cccnc1)N1CCN(c2ccccc2)CC1)c1cccs1` (stereo not given) has an inhibition of 44.5%. `O=C1CC(N2CCN(c3ccccc3)CC2)C(=O)N1c1ccc(Cl)cc1` (stereo not given) showed an inhibition of 58.5%. Work on `O=C(NCc1ccccn1)Nc1ccc(Br)cc1` yielded an inhibition of -10.5%. For `Fc1ccc(-c2ccc(CNCc3ccccn3)o2)cc1`, the inhibition was 74.8%. Compound `CC(C)c1ccc(N(C)C(=O)Cc2c(C(=O)O)n(C)c3ccccc23)cc1` has an inhibition of -2.94%. `N#CCc1c(C#N)c(N)nc(N2CCN(C=O)CC2)c1C#N` showed an inhibition of 2.81%. With `Cc1[nH]c(C)c(S(=O)(=O)Nc2ccccc2Cl)c1C(=O)N1CCCC1` the inhibition was -4.19%. `Cc1ccc(N(C)S(=O)(=O)c2cccc(C(=O)NNC(=O)c3ccncc3)c2)cc1` showed an inhibition of 38.7%. `COc1ccc([C@@H]2CC(=O)c3c(O)cc(O[C@@H]4OC(CO[C@@H]5OC(C)[C@H](O)[C@@H](O)[C@H]5O)[C@@H](O)[C@H](O)[C@H]4O)cc3O2)cc1O` (stereo not given in full) showed an inhibition of 2.5%. `CN=C(SCc1ccccc1)c1c(O)n(C)c(=O)n(C)c1=O` gave an inhibition of 11.6%. For `CSC(=Nc1ccccc1)c1c(O)n(C)c(=O)n(C)c1=O`, the inhibition was 56.9%. `CCOC(=O)C1C(=O)CC(=O)CC1CC(C)SCC` (stereo not given) showed an inhibition of -2.43%. For `Cc1ccc(S(=O)(=O)N2CCN(C(=O)CCOc3cc(C)ccc3C)CC2)cc1`, the inhibition was 39.6%. Compound `N#C/C(=C\Nc1ccc(F)c(Cl)c1)C(=O)C1CC1` has an inhibition of -9.33%. Work on `C[C@@H](C(=O)Nc1ccc(SC(F)F)cc1)N1C(=O)C2CCCCC2C1=O` (stereo not given in full) yielded an inhibition of -9.99%. `Cc1ccc(CNC(=O)C2(C)Oc3ccccc3NC2=O)cc1` (stereo not given) showed an inhibition of -3.05%. Compound `CCOC(=O)/C=C1\Nc2ccccc2SC1=O` has an inhibition of 19.5%. `COC(=O)C1CCN(S(=O)(=O)c2c(C)n(C)c(=O)n(C)c2=O)CC1` showed an inhibition of -0.96%. `CCNc1nc2ccccc2[nH]1` showed an inhibition of 11.9%. With `O=C(Nc1ccccc1Oc1cccnc1)C1CCCN(Cc2cccc(Cl)c2)C1` (stereo not given) the inhibition was 16.5%. Compound `Cc1ccc(/C=C2\SC(N3CCCCC3)=NC2=O)cc1` has an inhibition of 77.7%. `CC(C)(C)c1ccc(/C=C2/SC(N3CCCC3)=NC2=O)cc1` gave an inhibition of 73.6%. `O=C(NC1CC2CCCC(C1)N2Cc1ccccc1)C1CCCCC1` (stereo not given) gave an inhibition of -4.43%. Work on `CCCCCCSc1ccc(-c2nc3ccc(C)cn3c2NCc2ccccc2)cc1OC` yielded an inhibition of 8.88%. `O=C(COc1ccccc1)NCC(=O)N/N=C/c1ccccc1` showed an inhibition of 12.4%. Work on `COc1ccc(-c2csc(C3=C(O)CN(CCCN4CCCC4=O)C3=N)n2)cc1OC` yielded an inhibition of 2.8%. In the case of `Cc1ccc2oc(=O)c(/C=C(\O)c3ccccc3)nc2c1`, the inhibition is reported as 4.41%. In the case of `Cc1ccc2oc(=O)c(/C=C(\O)c3ccco3)nc2c1`, the inhibition is reported as -4.98%. In the case of `Cc1ccc(/C(O)=C/c2nc3cc(C)ccc3oc2=O)cc1`, the inhibition is reported as 18.1%. `Cc1ccc2oc(=O)c(/C=C(\O)c3cccs3)nc2c1` gave an inhibition of -10.4%. Compound `Cc1ccc2oc(=O)c(/C=C(\O)c3sc(C)nc3C)nc2c1` has an inhibition of 2.53%. For `O=c1oc2ccccc2nc1/C=C(\O)c1ccccc1`, the inhibition was 77.3%. For `CC(C(=O)c1ccccc1)[n+]1cccc(C(N)=O)c1` (stereo not given), the inhibition was -11.2%. In the case of `Cc1cc(=O)[nH]c(SCC(=O)Nc2ccc(S(=O)(=O)N3CCOCC3)cc2)n1`, the inhibition is reported as -13.9%. Work on `CN(c1ccc(C(=O)NC2CCCC2)cc1)S(=O)(=O)c1ccccc1` yielded an inhibition of 9.33%. `CC(=O)Oc1ccc(OC(C)=O)c(S(=O)(=O)c2ccc(C)c(C)c2)c1` showed an inhibition of -1.53%. Compound `CCOC(=O)N1CCN(S(=O)(=O)c2ccc(C)cc2)C1c1ccc(OC)cc1` (stereo not given) has an inhibition of 16.9%. In the case of `Brc1ccc2c(c1)C(c1ccc(N3CCOCC3)cc1)=NNC(c1cccs1)=N2`, the inhibition is reported as 18.5%. For `c1ccc(-n2c(-c3ccco3)nnc2-c2ccco2)cc1`, the inhibition was -0.67%. For `COC(=O)[C@@]1(Cc2ccc(OC)cc2)[C@H]2c3cc(C(=O)N(C)C)n(CCc4ccc(OC)c(Br)c4)c3C[C@H]2CN1C(=O)c1ccccc1`, the inhibition was 70.8%. Work on `CCSc1ncc(/C=N/Nc2ccccc2)n1C` yielded an inhibition of 53.4%. `CCSc1ncc(/C=N/Nc2ccc(F)cc2)n1C` showed an inhibition of 60.8%. Compound `COc1cc(CC(NC(C)=O)C(=O)NC2CCN(c3c4c(nc5ncnn35)CCC4)CC2)cc(OC)c1` (stereo not given) has an inhibition of -7.76%. `Cc1nnsc1C(=O)N/N=C/c1ccccc1` gave an inhibition of -14.8%. `Cc1ccc(C(=O)N/N=C/c2c(O)ccc3ccccc23)cn1` gave an inhibition of -8.14%. Compound `CCOc1ccc2ccccc2c1/C=N/NC(=O)c1ccc(C)nc1` has an inhibition of 6.31%. Compound `O=C(N/N=C/c1cccc2ccccc12)c1cccnc1` has an inhibition of 77.8%. Work on `CCOc1ccc2ccccc2c1/C=N\NC(=O)c1ccc([N+](=O)[O-])cc1` yielded an inhibition of 8.86%. For `COc1ccc(/C=N/NC(=O)c2snnc2C)c(OC)c1OC`, the inhibition was 4.13%. For `O=C(N/N=C/c1ccccc1C(=O)O)c1ccncc1`, the inhibition was 47.8%. In the case of `O=C(N/N=C/c1ccccc1O)c1ccncc1`, the inhibition is reported as 67.2%. In the case of `Cc1ccc(NC(=O)[C@H](C)NC(=O)C2CCN(C(=O)[C@@H](NC(=O)OC(C)(C)C)C(C)C)CC2)cc1`, the inhibition is reported as -5.73%. For `CC(C)[C@H](NC(=O)c1ccco1)C(=O)OCC(=O)NC12CC3CC(CC(C3)C1)C2`, the inhibition was 16.5%. `O=C(Nc1cccc(-n2cnnn2)c1)c1cnccc1Cl` gave an inhibition of -2.47%. For `O=C(NCc1ccccc1)c1ccc(CN2CCC(Cc3ccccc3)CC2)cc1`, the inhibition was 63.1%. `CCCc1ccc2oc(C(=O)N3CCC(N4CCCC(O)C4)CC3)c(C)c2c1` (stereo not given) gave an inhibition of 9.91%. In the case of `O=C(NC1=NCCS1)c1cc(-c2ccccc2)nn1-c1ccccc1`, the inhibition is reported as 12.3%. `O=C(O)c1ccc(N/N=C/c2cccc3cccnc23)cc1` gave an inhibition of -19.9%. `Cc1cccc2cc(/C=N/NC(=O)c3ccccc3O)c(Cl)nc12` showed an inhibition of -1.47%. With `CCOc1ccccc1C(=O)N/N=C/c1cccc2cccnc12` the inhibition was 78.1%. `COc1cccc(/C=N/NC(=O)COc2cccc3cccnc23)c1O` gave an inhibition of 22.2%. `O=C(COc1cccc2cccnc12)N/N=C/c1ccccc1O` gave an inhibition of 21.3%. Compound `CCOc1ccc(C(=O)Nc2cccc3cccnc23)cc1` has an inhibition of 39%. With `COc1ccc(C(=O)N/N=C/c2cccnc2)cc1` the inhibition was -12.5%. For `O=C(N/N=C/c1ccnc2ccccc12)c1ccccc1O`, the inhibition was 24.1%. In the case of `O=C(c1ccccc1)N1CCN(C(=S)NCc2ccco2)CC1`, the inhibition is reported as -12.8%. Work on `Cc1cc(/C=N/O)c(C)n1-c1cccc(Cl)c1` yielded an inhibition of 5.04%. Compound `Nc1c(C(=O)Nc2ccc3c(c2)OCCO3)nnn1Cc1cccc(Br)c1` has an inhibition of 1.42%. Work on `CCOc1ccc(N=C2NC(=O)C(CC(=O)Nc3ccc(OC)cc3)S2)cc1` (stereo not given) yielded an inhibition of 23%. Work on `N#Cc1ccc(C23CC4(C2)[C@H](CN(Cc2ccc(-c5ccccc5)cc2)[C@@H]4c2ccccc2)C3c2ccccc2)cc1` (stereo not given in full) yielded an inhibition of 34.9%. In the case of `CCN(CC)C(=O)CSc1nc(OC)cc(=O)[nH]1`, the inhibition is reported as -3.35%. For `COC(=O)C1=C(C(=O)OC)[C@@H]2N(Cc3ccccc3)c3ccccc3[C@@]23C[C@@H](CO)N(C(=O)NC2CCCC2)C3=N1`, the inhibition was 39.9%. With `Cc1ccc(S(=O)(=O)N2CCC(=O)N(CCOC(=O)NCc3ccccc3)CC2)cc1` the inhibition was 16.1%. Work on `O=C(O)c1ccc(N2CC3CC(C2)c2cccc(=O)n2C3)c(NC(=S)Nc2ccc(Br)cc2)c1` (stereo not given) yielded an inhibition of 41.1%. Compound `O=[N+]([O-])c1ccc(Nc2cccc(F)c2)nc1` has an inhibition of 16.5%. Compound `O=C(c1ccco1)N1N=C(c2ccncc2)CC1(O)C(F)(F)F` (stereo not given) has an inhibition of -9.67%. Work on `CC1=NN(C(=O)CCc2ccc3c(c2)OCO3)C(O)(C(F)(F)F)C1` (stereo not given) yielded an inhibition of -15.8%. Work on `CC1=NN(C(=O)c2ccc(Cn3nc(C)cc3C)o2)C(O)(C(F)(F)F)C1` (stereo not given) yielded an inhibition of 24.9%. For `CC1=NN(C(=O)c2nn(C)cc2Br)C(O)(C(F)(F)F)C1` (stereo not given), the inhibition was 8.53%. `COc1ccc(OCC(=O)N2N=C(C)CC2(O)C(F)(F)F)cc1` (stereo not given) showed an inhibition of 75.8%. In the case of `CC1=NN(C(=O)c2cccnc2)C(O)(C(F)(F)F)C1` (stereo not given), the inhibition is reported as -26.1%. Compound `COc1ccc(CC(=O)N2N=C(C)CC2(O)C(F)(F)F)cc1` (stereo not given) has an inhibition of 72.4%. For `CC1=NN(C(=O)CCc2ccccc2O)C(O)(C(F)(F)F)C1` (stereo not given), the inhibition was 74.8%. Work on `COC(=O)c1ccccc1NC(=O)COC(=O)/C=C/c1cccs1` yielded an inhibition of 18.2%. Work on `CC(C)c1ccc(C(O)Cc2nc3ccccc3n2C)cc1` (stereo not given) yielded an inhibition of 41.1%. Work on `OCCCc1nc2n(n1)C(c1cccs1)C=C(c1ccccc1)N2` (stereo not given) yielded an inhibition of 0.31%. With `CCOC(=O)c1cc([N+](=O)[O-])sc1N` the inhibition was 5.99%. Compound `CCn1c(C(=O)O)c(CC(=O)NC2CCCCCC2)c2ccccc21` has an inhibition of 24.3%. Work on `O=C(CSc1ncccn1)NC1CCCc2ccccc21` (stereo not given) yielded an inhibition of -8.14%. In the case of `CC1=NN(C(=O)c2cccc(Cn3nc(C)c([N+](=O)[O-])c3C)c2)C(O)(C(F)(F)F)C1` (stereo not given), the inhibition is reported as 76.4%. In the case of `COc1ccc(CC(=O)N2N=C(C)CC2(O)C(F)(F)F)cc1OC` (stereo not given), the inhibition is reported as 45.4%. For `CC1=NN(C(=O)Cn2nc([N+](=O)[O-])cc2C)C(O)(C(F)(F)F)C1` (stereo not given), the inhibition was 32.3%. With `CC1=NN(C(=O)c2ccc(Cn3ccc([N+](=O)[O-])n3)cc2)C(O)(C(F)(F)F)C1` (stereo not given) the inhibition was 75.5%.
